FMDV inh – foot and mouth disease virus antiviral activity; FMDV antiviral cell-based qHTS; AID 1159524; Potency, µM (highest dose often 57.9 µM), without a hit: at the highest dose activity change, negative = inhibition, hits mostly inhibitors; 1.2% of 410,000 active; calls by dose curve; tested in HEK293T cells; note: read-out not given here; potency is the fitted concentration of half-maximal effect; % is set by controls: 0 for no effect and ±100 for the full control effect; nearly all actives have a fitted effect of over 45% in size
HCV inhibitor – HCV inhibition | 3.4% of 340,000 active | Huh7.5.1 HCVcc-Cre infection, luciferase reporter, 44 h | Potency, µM (highest dose often 41.8 µM), without a hit: top-dose activity change, negative = inhibition, usual class: inhibitors; note: potency is the fitted concentration of half-maximal effect; % is set by controls: 0 for no effect and ±100 for the full control effect
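Infectious HCVcc-Cre (~0.5 moi) was added to cells just after compound, with cells seeded 4 h earlier at 1,000 per well. Luciferase activity after 44 h culture reported infection; substrate was incubated 15 min at room temperature before reading.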
HCMV antiviral – human cytomegalovirus inhibition; HFF cells, HCMV-luciferase reporter, 72 h; hits give low values; activity change, negative = inhibition, % at 57.5 µM; 4.5% of 410,000 active; AID 1259415; in the data active = activity change below about -60%; inconclusive = no clear call, values can overlap the other calls; inactive = above about -39%; note: % is set by controls: 0 for no effect and ±100 for the full control effect
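Two-dose cell screen: HFF monolayers treated with compounds and infected with luciferase-expressing HCMV at 1 PFU/cell, 72 h at 37C, then lysed for luciferase measurement.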
MARV entry inh – Marburg virus entry inhibition | Potency, µM (doses to about 37.8 µM), without a hit: at the highest dose activity change, negative = inhibition, usual class: inhibitors | Marburg virus pseudotyped entry inhibition, cell reporter | AID 540276 | 1.8% of 300,000 active; calls by dose curve; tested in HEK293 cells; note: potency is the fitted concentration of half-maximal effect; % is set by controls: 0 for no effect and ±100 for the full control effect
LASV entry inh – blocks Lassa virus binding to or entry into cells | Lassa virus pseudotype entry inhibition, cell reporter | Potency, µM (doses to about 37.9 µM), for the others: top-dose activity change, negative = inhibition, usual class: inhibitors | 1.2% of 300,000 active | AID 540256; calls by dose curve; tested in HEK293 cells; note: potency is the fitted concentration of half-maximal effect; % is set by controls: 0 for no effect and ±100 for the full control effect; nearly all actives have a fitted effect of over 50% in size
HCV confirm – confirmation of hepatitis C virus inhibitors; HCVcc-Cre infectious virus cell assay, luciferase, inhibition; AID 720575; 78% of 640 active; Potency, µM (series often up to 41.8 µM), for inactives: at the top dose activity, negative = inhibition, most hits filed as inhibitors; shares compounds with HCV inhibitor; note: potency is the fitted concentration of half-maximal effect; nearly all actives have a fitted effect of over 80% in size
HCV host tox – toxic to HCV host cells, flagging false HCV inhibitors. shares compounds with HCV inhibitor. HCV host cell line cytotoxicity counterscreen. Potency, µM (doses to about 41.8 µM), inactives show top-dose activity change, negative = cytotoxicity, hits mostly inhibitors. 22% of 640 active. AID 720576;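 note: potency is the fitted concentration of half-maximal effect; 44 h compound exposure; % is set by controls: 0 for no effect and ±100 for the full control effect; nearly all actives have a fitted effect of over 55% in size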
An asterisk follows results filed as active; ! = not active in a repeat; [ ] = remark or other dose. Shown are actives, neighbours in structure and some others; about 7.9% of the full set was active somewhere. Unless noted, calls come from the whole dose curve; as a rule, active = well fitted curve in the direction sought with a large enough effect; inconclusive = small, poorly fitted or top-dose-only effect, or another doubt; inactive = no such curve, though single readings can be large; an effect the other way counts as inactive or inconclusive.

Results for COc1cc(CN2CCOc3ccc(CN4CCC(O)(c5cccnc5)CC4)cc3C2)ccc1F ?
FMDV inh: 1%

How did CC(C)N1CCC(N2CCN(Cc3ccc(-c4ccccc4Cl)o3)CC2CCO)CC1 (stereo unspecified) do in these assays?
FMDV inh: -20%; HCV inhibitor: 4µM*; HCMV antiviral: -31; MARV entry inh: inconclusive; LASV entry inh: inconclusive; HCV confirm: 6.3µM*; HCV host tox: 28%

What do the screens show for `Cc1ccc(C(=O)OCC(=O)Nc2ccc(N3CCOCC3)cc2)cc1`?
FMDV inh: -2%; HCV inhibitor: 6%; HCMV antiviral: -18; MARV entry inh: 7%; LASV entry inh: 23%

Results for CCOc1ccc(CCNC(=O)c2cc3sccc3n2C)cc1OCC ?
FMDV inh: inconclusive; HCV inhibitor: 6.3µM*; HCMV antiviral: -11; MARV entry inh: 7.1µM*; LASV entry inh: -26%; HCV confirm: 14µM*; HCV host tox: inconclusive

What do the screens show for `CC1(c2ccc(OCC#N)cc2)C=C(c2ccc(OCC#N)cc2)n2nc(C(F)(F)F)nc2N1` (stereo unspecified)?
FMDV inh: inconclusive; HCV inhibitor: 8.9µM*; HCMV antiviral: -69*; MARV entry inh: inconclusive; LASV entry inh: inconclusive; HCV confirm: 22µM*; HCV host tox: 35%

Results for CC(C)CC(=O)Nc1nnc(S(=O)(=O)N(C)Cc2ccc(Cl)cc2)s1 ?
FMDV inh: 8%; HCMV antiviral: 0; LASV entry inh: 3%[46.1 µM]

What do the screens show for `Cc1ccc(NC2=C/C(=N\S(=O)(=O)c3cccs3)c3ccccc3C2=O)c(C)c1`?
FMDV inh: 25µM*; HCV inhibitor: 5.6µM*; MARV entry inh: inconclusive; LASV entry inh: inconclusive; HCV confirm: 2.5µM*; HCV host tox: 3.5µM*

How did Cc1cc(=O)oc2c3c(cc(OCC(=O)Nc4ccc(CCO)cc4)c12)OC(C)(C)CC3 do in these assays?
FMDV inh: -20%; HCV inhibitor: 0.71µM*; HCMV antiviral: 4; HCV confirm: 22µM*; HCV host tox: 31%

How did CCc1cc(-c2cnnn2Cc2ccccc2)ccc1-c1cn(CC(C)C)nn1 do in these assays?
FMDV inh: -11%; HCMV antiviral: -32; LASV entry inh: inconclusive

How did CC1CCCCN1CCCNC(=O)Cn1ncc2c3ccccc3n(C)c2c1=O (stereo unspecified) do in these assays?
FMDV inh: -12%; HCMV antiviral: 31; MARV entry inh: -13%[46.1 µM]; LASV entry inh: 19%[46.1 µM]

What do the screens show for `Cc1ncc2c(c1CNC(=O)c1ccccc1F)CCN(C(=O)c1ccc3c(c1)OCCO3)C2`?
FMDV inh: -8%

What do the screens show for `Cc1ccccc1Oc1nc(-c2ccccn2)nc2ccccc12`?
FMDV inh: -9%; HCV inhibitor: 7.9µM*; HCMV antiviral: -99*; MARV entry inh: inconclusive; LASV entry inh: inconclusive; HCV confirm: 11µM*; HCV host tox: inconclusive

Results for CCc1ccc(NC(=O)CSc2nc3nccnc3c(=O)n2CCc2c[nH]c3ccccc23)cc1 ?
FMDV inh: -10%; HCMV antiviral: 53; LASV entry inh: inconclusive

Results for N=c1c(C(=O)NCc2ccco2)cc2c(=O)n3ccccc3nc2n1Cc1ccccc1 ?
FMDV inh: -2%; HCV inhibitor: 3.2µM*; HCMV antiviral: 21; MARV entry inh: inconclusive; LASV entry inh: -6%; HCV confirm: 3.5µM*; HCV host tox: inconclusive

How did O=C(OCc1ccc(F)cc1)c1cc(S(=O)(=O)N2CCCCC2)ccc1N1CCOCC1 do in these assays?
FMDV inh: inconclusive; HCV inhibitor: inconclusive; HCMV antiviral: -19; MARV entry inh: 4%; LASV entry inh: -39%

Results for CCC(Oc1ccccc1)C(=O)Nc1ccc2oc(-c3ccc(OC)cc3)nc2c1 (stereo unspecified) ?
FMDV inh: 17%; HCMV antiviral: 68; MARV entry inh: inconclusive; LASV entry inh: inconclusive

Results for CCOc1ccccc1OCC(=O)OCC(=O)c1c(N)n(CC(C)C)c(=O)n(C)c1=O ?
FMDV inh: inconclusive; HCV inhibitor: inconclusive; HCMV antiviral: -4; HCV confirm: inconclusive; HCV host tox: -90%

What do the screens show for `C=C(NC(=O)C(=C)NC(=O)c1csc(C2=NC3c4csc(n4)C4NC(=O)c5csc(n5)C(C(C)(O)C(C)O)NC(=O)C5CSC(=N5)/C(=C/C)NC(=O)C(C(C)O)NC(=O)c5csc(n5)C3(CC2)NC(=O)C(C)NC(=O)C(=C)NC(=O)C(=C)NC(=O)C(C(C)C)NC2C=Cc3c(C(C)O)cc(nc3C2O)C(=O)OC4C)n1)C(N)=O` (stereo unspecified)?
FMDV inh: inconclusive; HCV inhibitor: 4µM*; HCMV antiviral: -98*; MARV entry inh: 4µM*; LASV entry inh: 6.3µM*; HCV confirm: 2.5µM*; HCV host tox: 3.1µM*

Results for O=C(Nc1cc(Br)ccc1O)c1cnn2c(C(F)F)cc(C3CC3)nc12 ?
FMDV inh: -15%; HCV inhibitor: inconclusive; HCMV antiviral: -7; MARV entry inh: inconclusive; LASV entry inh: inconclusive; HCV confirm: 7µM*; HCV host tox: -95%

Results for COc1cc(C(=O)O/N=C(\N)c2ccc([N+](=O)[O-])cc2)cc(OC)c1OC ?
FMDV inh: -24%; HCV inhibitor: inconclusive; HCMV antiviral: 0; MARV entry inh: -4%; LASV entry inh: -23%; HCV confirm: inconclusive; HCV host tox: 26%

How did Cc1ccc(S(=O)(=O)NN)c(C)c1N1CCCC1=O do in these assays?
FMDV inh: -1%; HCV inhibitor: 13%; HCMV antiviral: 0

Results for COc1cc(/C=C/C(=O)OCC(=O)c2ccc[nH]2)ccc1O ?
FMDV inh: 44%; HCMV antiviral: -2

What do the screens show for `CCCC(=O)NC(=S)Nc1ccc(N2CCN(C(=O)c3cccs3)CC2)cc1`?
FMDV inh: inconclusive; HCV inhibitor: 0.79µM*; HCMV antiviral: -16; MARV entry inh: inconclusive; LASV entry inh: inconclusive; HCV confirm: inconclusive; HCV host tox: 22%

Results for Cc1ccc(S(=O)(=O)N2C[C@H]3C(=O)C[C@@H](c4ccccc4)N(S(=O)(=O)c4ccc(C)cc4)[C@H]3C[C@H]2c2cccc(C)c2)cc1 ?
FMDV inh: -7%; HCMV antiviral: -19

How did O=C(CCl)Nc1ccc(-c2ccccc2)cc1 do in these assays?
FMDV inh: 22µM*; HCV inhibitor: 3.2µM*; HCMV antiviral: 81; MARV entry inh: inconclusive; LASV entry inh: 10µM*; HCV confirm: 6.3µM*; HCV host tox: 8.9µM*

Results for Cc1sc2ncnc(NCc3ccco3)c2c1C ?
FMDV inh: inconclusive; HCV inhibitor: inconclusive; HCMV antiviral: -36; MARV entry inh: -27%; LASV entry inh: -11%

How did Cc1coc2c1c(C)cc1oc(=O)cc(C)c12 do in these assays?
FMDV inh: 0%; HCMV antiviral: -12; MARV entry inh: -8%[46.1 µM]; LASV entry inh: 19%[46.1 µM]

High-throughput results deposited in PubChem BioAssay by National Center for Advancing Translational Sciences (NCATS).
